# Source: PubChem
# Shown are actives, neighbours in structure and some others; about 10% of the full set was active somewhere.
# Luciferase inh – inhibitors of firefly (Photinus pyralis) luciferase; AID 1347043; hit rate 2.5% among 76,000; Potency, µM (series often up to 115 µM), usual class: inhibitors; purified P. pyralis luciferase, luminescence, biochemical; P08659; note: nearly all actives have a fitted effect of over 65% in size
# Target sequence (P08659 whole entry, looked up): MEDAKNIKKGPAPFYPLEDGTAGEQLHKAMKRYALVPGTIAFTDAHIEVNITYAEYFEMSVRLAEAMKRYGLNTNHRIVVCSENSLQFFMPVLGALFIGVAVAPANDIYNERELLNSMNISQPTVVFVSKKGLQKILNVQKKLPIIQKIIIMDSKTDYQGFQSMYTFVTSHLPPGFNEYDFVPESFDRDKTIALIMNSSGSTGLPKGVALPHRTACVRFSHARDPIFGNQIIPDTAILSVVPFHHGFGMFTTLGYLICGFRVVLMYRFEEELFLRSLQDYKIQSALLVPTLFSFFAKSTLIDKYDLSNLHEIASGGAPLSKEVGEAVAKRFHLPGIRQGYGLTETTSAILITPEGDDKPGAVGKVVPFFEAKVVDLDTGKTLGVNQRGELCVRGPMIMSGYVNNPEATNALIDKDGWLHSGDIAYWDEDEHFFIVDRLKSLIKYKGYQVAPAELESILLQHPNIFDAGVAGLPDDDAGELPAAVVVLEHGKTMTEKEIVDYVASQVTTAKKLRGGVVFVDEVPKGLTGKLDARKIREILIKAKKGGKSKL
#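 Biochemical qHTS: compound (6-point titration) added to 10uM D-luciferin plus 10uM ATP in Tris acetate pH 7.5 buffer with Mg, Tween-20 and BSA, then purified enzyme at 10nM; light output imaged.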
# 3T3 cytotox – NIH 3T3 cell cytotoxicity. NIH 3T3 viability, CellTiter-Glo ATP luminescence, 48-72 h. Potency, µM (top dose mostly 96.7 µM), actives largely listed as inhibitors. hit rate 4.3% among 94,000; note: nearly all actives have a fitted effect of over 55% in size
#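 Mouse fibroblast NIH 3T3 cells, 400 per well, received compound via pintool and were incubated for 48 or 72 hr prior to CellTiter-Glo ATP luminescence measurement.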
# hNpr1 antagonist – antagonists of human natriuretic peptide receptor Npr1 | P16066 | HEK293 hNpr1 GloSensor cGMP, ANP-stimulated luminescence | Potency, µM (doses to about 46.3 µM), usual class: inhibitors | hit rate 1.6% among 76,000 | AID 1347048; calls by dose curve; note: nearly all actives have a fitted effect of over 60% in size
#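 Compound pre-incubated 30 min at room temperature on GloSensor-loaded HEK293 cells stably carrying hNpr1 and the pGS-40F cGMP biosensor. Stimulation uses hNppA at 0.1 nM final; luminescence is taken at baseline and 20 min post-agonist.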
# HEK293 tox – HEK 293 cell cytotoxicity; AID 1345083; HEK 293 viability, ATP luminescence (CellTiter-Glo), 48-72 h; hit rate 6.6% among 94,000; Potency, µM (doses to about 115 µM), hits mostly inhibitors; note: nearly all actives have a fitted effect of over 60% in size
#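 qHTS cytotoxicity; HEK 293, 250 cells/well; compound pinned; 48 or 72 hr, 37 degree Celsius, 5% CO2, 95% humidity; CellTiter-Glo, 10 min RT; luminescence (ATP).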
# GPT2 inh – inhibitors of human GPT2 alanine aminotransferase; AID 1671188; Q8TD30; Potency, µM (highest dose often 57.7 µM), actives largely listed as inhibitors; hit rate 0.25% among 100,000; Recombinant GPT2, coupled pyruvate oxidase/HRP Amplex Red fluorescence; note: nearly all actives have a fitted effect of over 60% in size
#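 Fluorescence read-out: pyruvate from GPT2 turnover coupled to pyruvate oxidase, HRP and Amplex Red (0.2mM ThPP, 0.2U/mL PO and HRP, 50uM Amplex final). Substrates 250uM a-KG, 2mM L-alanine; enzyme 10ng/uL; 30 min RT.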
# A number is an active result; i = inactive; ? = inconclusive; nt = not tested or not shown; [ ] = remark or other dose. Unless noted, calls come from the whole dose curve; as a rule, active = well fitted curve in the direction sought with a large enough effect; inconclusive = small, poorly fitted or top-dose-only effect, or another doubt; inactive = no such curve, though single readings can be large; an effect the other way counts as inactive or inconclusive.
SMILES,Luciferase inh,3T3 cytotox,hNpr1 antagonist,HEK293 tox,GPT2 inh
C[C@H](C(=O)N1CCCC1)C1CC[C@@]2(C)Cc3sc(NC(=O)C4CC4)nc3[C@@H](C)[C@@H]2[C@H]1O (some centres undefined),i,i,i,i,i
COc1cccc(CNC(=O)CNC(=O)c2cccc(-c3ccc(SC)cc3)c2)c1,nt,i,nt,22.4µM,?
COc1ccc2nc([C@H]3CCN(Cc4ccc(F)c(F)c4)C3)[nH]c2c1,i,?,i,?,i
COc1ccccc1-c1cc(C(=O)NCc2cccc(C(F)(F)F)c2)nn2cnnc12,nt,?,nt,40µM,i
Fc1ccc(-c2cnc3n2C[C@H](CN(Cc2ccccc2)Cc2ccccc2)OC3)cc1,i,28µM,i,35µM,i
COC(=O)[C@@H]1Cc2c([nH]c3ccccc23)[C@H]2C[C@H](N3CCCCC3)C[C@@H](c3ccccc3F)N21,i,28µM,i,?,i
COc1ccc(CNC(=O)C2CCN(Cc3ccccc3-c3ccccc3F)CC2)cc1,nt,?,nt,45µM,nt
CC(=O)N1CCN([C@H]2[C@@H]3OC[C@@H](O3)[C@@H](NCC3CCCCC3)[C@@H]2O)CC1,i,i,i,i,i
Cc1nc2scc(CC(=O)NC3CC3)n2c(=O)c1-c1cc(C)n(-c2ccc(C(C)C)cc2)n1,?,i,i,?,i
CC(=O)OCC(=O)[C@@]1(O)CC[C@H]2[C@@H]3CCC4=CC(=O)CC[C@]4(C)[C@@H]3C(=O)C[C@@]21C,nt,nt,nt,nt,i
CC(C)(C)c1csc(NC(=O)C2CC(=O)N(c3n[nH]c4cccc(F)c34)C2)n1 (centres undefined),i,?,i,45µM,i
CC1CCC(NC(=O)C2CCN(c3cc(C(F)(F)F)ncn3)CC2)CC1 (centres undefined),?,?,2.2µM,?,i
Cc1ccc(C2c3cc(OCc4nc(C(=O)NCC(C)C)co4)ccc3CCN2C(=O)C2CC2)cc1 (centres undefined),i,?,i,40µM,i
CC1=C[C@@H](CN2CCC(O)CC2)[C@H](C(C)C)C[C@H]1Cc1nnc(-c2ccc(N(C)C)cc2)o1,i,40µM,i,?,i
Cc1cnc(-c2ccccc2)n1C1CCCNC1 (centres undefined),i,i,i,i,i
CN(C)CCNC(=O)C(C)(C)Oc1nn(CC2CCOCC2)c2ccccc12,i,?,i,i,i
COc1ccc(-c2cc(-c3ccc4cn[nH]c4c3)cn3cncc23)cc1,?,79µM,i,71µM,i
Cc1ccccc1-c1noc(CN(C)Cc2cc(-c3ccncc3)no2)n1,i,?,i,?,i
O=C1NCCCCCCN(C(=O)Cc2cccc(F)c2)[C@H]2CCCC[C@@H]12,i,i,i,i,i
O=C(NCC1CC1)c1nc2c(o1)CCN(Cc1cccc(F)c1)CC2,i,?,?,?,i
c1cc(-c2nnc([C@H]3CCN(C4CCCCC4)C3)o2)ccn1,?,i,i,i,i
O=C(NCC1CC1)c1ccc2c(c1)C1(CCN(CC3CC3)C1)CN2Cc1ccccc1 (centres undefined),i,79µM,i,?,i
